Several values for one entry are separate records, joined by “and”; a condition that tells them apart may be missing. Identical values can stand only once. The whole screen tested about 5,500 compounds, of which about 2,000 (36%) were called active. About 18% were inconclusive and are not listed. Cut-off read from the data, not from the text of the source: active = normalized growth mostly below about 0.91 (no sharp cut-off); inconclusive = no clear call, values can overlap the other calls; inactive = mostly above about 0.92. Some of the results follow.
Assay: chemical genetic growth profiling, strain panel (AID 1159580);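 note: tested at 20 µM; growth read once vehicle control cultures reached saturation at 30 °C; 1 = growth at the plate median or of vehicle wells; lower values mean less growth of the strain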
Conditions: S. cerevisiae deletion strains, growth OD

Measured: normalized growth

COc1cc(C(C)=O)cc(OC)c1O
inactive: locus YAL013W, strain DEP1, active compounds read low 0.991 | locus YAL021C, strain ccr4, active compounds read low 1.04 | locus YAL026C, strain drs2, active compounds read low 1.03 | locus YAL030W, strain snc1, active compounds read low 1.01 | locus YBL061C, strain skt5, active compounds read low 1.03 | locus YBR009C, strain hhf1, active compounds read low 1.04 | locus YBR021W, strain FUR4, active compounds read low 1.01 | locus YBR023C, strain chs3, active compounds read low 1.03 | locus YBR171W, strain sec66, active compounds read low 1.03 | locus YBR229C, strain ROT2, active compounds read low 0.998 | locus YBR231C, strain swc5, active compounds read low 1.02 | locus YBR279W, strain paf1, active compounds read low 1.02 | locus YCL011C, strain gbp2, active compounds read low 1.03 | locus YCL016C, strain dcc1, active compounds read low 1.02 | locus YCL029C, strain bik1, active compounds read low 1 | locus YCL061C, strain MRC1, active compounds read low 1.02 | locus YCL069W, strain vba3, active compounds read low 1.01 | locus YCR088W, strain abp1, active compounds read low 1.02 | locus YDL005C, strain med2, active compounds read low 1.02 | locus YDL035C, strain GPR1, active compounds read low 0.993 | locus YDL040C, strain nat1, active compounds read low 1.01 | locus YDL074C, strain BRE1, active compounds read low 1.04 | locus YDL101C, strain DUN1, active compounds read low 1.01 | locus YDL134C, strain PPH21, active compounds read low 0.991 | locus YDL185W, strain tfp1, active compounds read low 1 | locus YDL192W, strain arf1, active compounds read low 0.99 | locus YDR001C, strain nth1, active compounds read low 1.01 | locus YDR069C, strain doa4, active compounds read low 1.04 | locus YDR101C, strain arx1, active compounds read low 1.01 | locus YDR137W, strain rgp1, active compounds read low 1.08 | locus YDR150W, strain NUM1, active compounds read low 0.978 | locus YDR159W, strain sac3, active compounds read low 1.05 | locus YDR162C, strain NBP2, active compounds read low 0.986 | locus YDR195W, strain ref2 1.05 | locus YDR297W, strain sur2, active compounds read low 1.02 | locus YDR318W, strain mcm21, active compounds read low 0.991 | locus YDR334W, strain swr1, active compounds read low 1.02 | locus YDR335W, strain msn5, active compounds read low 1.02 | locus YDR388W, active compounds read low 0.994 | locus YDR392W, strain spt3, active compounds read low 0.971 | locus YDR502C, strain sam2, active compounds read low 1.01 | locus YEL003W, strain gim4, active compounds read low 1.04 | locus YEL037C, strain rad23, active compounds read low 1.02 | locus YEL061C, strain CIN8 (second series), active compounds read low 1.03 | locus YEL061C, strain CIN8, active compounds read low 0.999 | locus YER015W, strain faa2, active compounds read low 1.02 | locus YER016W, strain bim1, active compounds read low 1.01 | locus YER110C, active compounds read low 1 | locus YER111C, strain swi4, active compounds read low 1.03 | locus YER155C, strain BEM2 (second series), active compounds read low 1.03 | locus YER155C, strain BEM2, active compounds read low 0.994 | locus YER167W, strain BCK2, active compounds read low 0.977 | locus YFR010W, strain ubp6, active compounds read low 1.03 | locus YGL078C, strain dbp3, active compounds read low 0.998 | locus YGL086W, strain mad1, active compounds read low 1.02 | locus YGL167C, strain pmr1, active compounds read low 1.03 | locus YGL173C, strain kem1, active compounds read low 1.04 | locus YGL227W, strain vid30, active compounds read low 1.03 | locus YGL240W, strain doc1, active compounds read low 1.04 | locus YGL248W, strain PDE1, active compounds read low 0.998 | locus YGL253W, strain hxk2, active compounds read low 1.02 | locus YGR135W, strain pre9, active compounds read low 0.994 | locus YGR252W, strain gcn5, active compounds read low 1.02 | locus YHR013C, strain ard1, active compounds read low 1.02 | locus YHR027C, strain rpn1, active compounds read low 1.02 | locus YHR030C, strain SLT2, active compounds read low 1 and 0.985 | locus YHR079C, strain IRE1 (second series), active compounds read low 0.999 | locus YHR079C, strain IRE1, active compounds read low 0.983 | locus YHR094C, strain hxt1, active compounds read low 1 | locus YHR129C, strain ARP1, active compounds read low 1.01 | locus YHR142W, strain chs7, active compounds read low 1.03 | locus YHR200W, strain rpn10, active compounds read low 0.993 | locus YIL066C, strain RNR3, active compounds read low 0.983 | locus YIL073C, strain SPO22, active compounds read low 0.998 | locus YIL125W, strain kgd1, active compounds read low 0.997 | locus YIR030C, strain dcg1, active compounds read low 1.01 | locus YJL092W, strain hpr5, active compounds read low 1.02 | locus YJL095W, strain BCK1 (second series), active compounds read low 1.01 | locus YJL095W, strain BCK1, active compounds read low 1.05 and 0.999 | locus YJL115W, strain asf1, active compounds read low 1.02 | locus YJL129C, strain trk1, active compounds read low 1.05 | locus YJL134W, strain LCB3, active compounds read low 0.993 | locus YJL154C, strain vps35, active compounds read low 1.01 | locus YJL164C, strain tpk1, active compounds read low 1 | locus YJL166W, strain qcr8, active compounds read low 1.04 | locus YJL168C, strain set2, active compounds read low 0.997 | locus YJL187C, strain SWE1 (second series), active compounds read low 1.02 | locus YJL187C, strain SWE1, active compounds read low 1.02 | locus YJR043C, strain POL32, active compounds read low 0.981 | locus YJR066W, strain TOR1, active compounds read low 0.963 | locus YKL009W, strain mrt4, active compounds read low 1.05 | locus YKL068W, active compounds read low 0.993 | locus YKL085W, strain MDH1 (second series), active compounds read low 0.986 | locus YKL085W, strain MDH1, active compounds read low 0.986 | locus YKL160W, strain elf1, active compounds read low 1.03 | locus YKL190W, strain CNB1, active compounds read low 1.01 | locus YKR001C, strain vps1, active compounds read low 0.987 | locus YKR026C, strain gcn3, active compounds read low 0.995 | locus YKR091W, strain srl3, active compounds read low 1.02 | locus YLL001W, strain dnm1, active compounds read low 1.01 | locus YLL026W, active compounds read low 1.02 | locus YLL041C, strain sdh2, active compounds read low 1.02 | locus YLR027C, strain aat2, active compounds read low 1.01 | locus YLR039C, strain RIC1, active compounds read low 1.02 | locus YLR058C, strain SHM2, active compounds read low 0.998 | locus YLR102C, strain apc9, active compounds read low 1 | locus YLR113W, strain HOG1, active compounds read low 0.981 | locus YLR221C, strain rsa3, active compounds read low 1.04 | locus YLR258W, strain gsy2, active compounds read low 1.03 | locus YLR262C, strain YPT6 (second series), active compounds read low 1.07 | locus YLR262C, strain YPT6, active compounds read low 1.07 | locus YLR268W, strain sec22, active compounds read low 1.05 | locus YLR320W, strain mms22, active compounds read low 1.04 | locus YLR330W, strain CHS5, active compounds read low 0.988 | locus YLR342W, strain FKS1 (second series), active compounds read low 1 | locus YLR342W, strain FKS1, active compounds read low 1.02 | locus YLR357W, strain rsc2, active compounds read low 1.06 | locus YLR370C, strain arc18, active compounds read low 1.02 | locus YLR371W, strain rom2, active compounds read low 1.01 | locus YLR384C, strain iki3, active compounds read low 1.01 | locus YLR418C, strain cdc73, active compounds read low 0.967 | locus YML016C, strain PPZ1, active compounds read low 1.01 | locus YML032C, strain rad52, active compounds read low 0.957 | locus YML120C, strain ndi1, active compounds read low 1.03 | locus YML124C, strain tub3, active compounds read low 0.992 | locus YMR058W, strain fet3, active compounds read low 1.02 | locus YMR078C, strain ctf18, active compounds read low 1 | locus YMR125W, strain sto1, active compounds read low 1.04 | locus YMR129W, active compounds read low 1.03 | locus YMR205C, strain PFK2, active compounds read low 1.08 | locus YMR223W, strain ubp8, active compounds read low 0.999 | locus YMR231W, strain pep5, active compounds read low 1.01 | locus YMR307W, strain GAS1, active compounds read low 0.981 | locus YNL067W, strain RPL9B, active compounds read low 1.03 | locus YNL071W, strain lat1, active compounds read low 1.02 | locus YNL183C, strain NPR1, active compounds read low 0.972 | locus YNL209W, strain ssb2, active compounds read low 1.03 | locus YNL233W, strain BNI4, active compounds read low 1.03 | locus YNL248C, strain rpa49, active compounds read low 1.04 | locus YNL250W, strain rad50, active compounds read low 0.988 | locus YNL271C, strain bni1, active compounds read low 0.996 | locus YNL298W, strain CLA4, active compounds read low 1.01 | locus YNL307C, strain MCK1, active compounds read low 1 | locus YNL322C, strain KRE1 (second series), active compounds read low 1.03 | locus YNL322C, strain KRE1, active compounds read low 0.986 | locus YNR049C, strain mso1, active compounds read low 1.02 | locus YNR052C, strain pop2, active compounds read low 0.993 | locus YOL006C, strain TOP1, active compounds read low 1.02 | locus YOL012C, strain htz1 0.701 | locus YOL147C, strain pex11, active compounds read low 0.994 | locus YOR001W, strain rrp6, active compounds read low 1.03 | locus YOR061W, strain CKA2, active compounds read low 0.995 | locus YOR069W, strain VPS5, active compounds read low 0.996 | locus YOR070C, strain gyp1, active compounds read low 1.01 | locus YOR080W, strain dia2, active compounds read low 1.04 | locus YOR083W, strain WHI5, active compounds read low 1.03 | locus YOR106W, strain vam3, active compounds read low 1.07 | locus YOR136W, strain idh2, active compounds read low 1 | locus YOR144C, strain elg1, active compounds read low 0.997 | locus YOR184W, strain ser1, active compounds read low 0.994 | locus YOR231W, strain MKK1, active compounds read low 0.979 | locus YOR265W, strain rbl2, active compounds read low 1.02 | locus YOR270C, strain vph1, active compounds read low 1.1 | locus YOR290C, strain snf2, active compounds read low 0.995 | locus YOR316C, strain cot1, active compounds read low 0.998 | locus YPL051W, strain arl3, active compounds read low 1.02 | locus YPL055C, strain LGE1, active compounds read low 1.01 | locus YPL078C, strain atp4, active compounds read low 1.02 | locus YPL106C, strain sse1, active compounds read low 1.06 | locus YPL240C, strain hsp82, active compounds read low 1.04 | locus YPL256C, strain CLN2, active compounds read low 0.976 | locus YPR119W, strain clb2, active compounds read low 0.991 | locus YPR141C, strain kar3, active compounds read low 0.989 | locus YPR163C, strain tif3, active compounds read low 1 | locus YPR167C, strain met16, active compounds read low 0.989 | strain wtn01, active compounds read low 1.03
